The nature of assay [1]: qHTS of pediatric cancer cell lines to identify multiple opportunities for drug repurposing: Primary screen for Rh18 cells (AID 1347102). Further: nearly all actives have a fitted effect of over 65% in size. In outline:
(§1)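 Cells (500-1,000/well) rested 5 h, then received compounds for 48 h; metabolically active cells were measured by CellTiter-Glo luminescence. Final concentrations spanned up to 46 µM (MIPE, 11-point) or 0.59 nM-46 µM (NPC, 8-point) in primary screens, 11-point in follow-ups.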
On the technique in general: In qHTS, concentration-response curves come from the screen itself.

Assay [2] is described as follows: qHTS of pediatric cancer cell lines to identify multiple opportunities for drug repurposing: Primary screen for OHS-50 cells (AID 1347103). Further: nearly all actives have a fitted effect of over 40% in size. Further: potency means the concentration at half of the fitted maximal effect. An outline of the steps: as §1
Assay [3] is described as follows: qHTS of pediatric cancer cell lines to identify multiple opportunities for drug repurposing: Primary screen for MG 63 (6-TG R) cells (AID 1347105). Further: nearly all actives have a fitted effect of over 50% in size. Further: potency means the concentration at half of the fitted maximal effect. In outline:
(§2)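 Following a 5-hour attachment period, cells at 500-1,000/well received compounds and were cultured for 48 hours. CellTiter-Glo was added and luminescence read to estimate viable, metabolically active cells.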

Assay [4] is described as follows: qHTS of pediatric cancer cell lines to identify multiple opportunities for drug repurposing: Primary screen for control Hh wild type fibroblast cells (AID 1347106).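 Further: series mostly up to about 46 µM; a drop in luminescence marks cytotoxicity and a rise apparent proliferation; nearly all actives have a fitted effect of over 55% in size.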 In outline: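 Viability after 48 h compound treatment at 37C, 500-1,000 cells/well, read as ATP luminescence with CellTiter-Glo. Primary screens used 11-point (MIPE, 0.78 nM-46 µM) or 8-point (NPC, 0.59 nM-46 µM) final concentrations; follow-up screens used 11-point dilutions.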

Assay [5] can be described thus: qHTS of pediatric cancer cell lines to identify multiple opportunities for drug repurposing: Primary screen for Rh30 cells (AID 1347107). Further: series mostly up to about 46 µM; nearly all actives have a fitted effect of over 75% in size. In outline: as §1
Assay [6] is described as follows: qHTS of pediatric cancer cell lines to identify multiple opportunities for drug repurposing: Primary screen for Rh41 cells (AID 1347108). Further: nearly all actives have a fitted effect of over 70% in size. Further: potency means the concentration at half of the fitted maximal effect. In outline: as §2
A short description of assay [7]: qHTS of pediatric cancer cell lines to identify multiple opportunities for drug repurposing: Primary screen for RD cells (AID 1347104). Further: nearly all actives have a fitted effect of over 55% in size. Further: potency means the concentration at half of the fitted maximal effect. In outline:
as §2

Assay [8] in a line: qHTS of pediatric cancer cell lines to identify multiple opportunities for drug repurposing: Primary screen for BT-12 cells (AID 1347101). Further: nearly all actives have a fitted effect of over 25% in size. Further: potency means the concentration at half of the fitted maximal effect. In outline: as §1

In PubChem BioAssay (NCATS) one finds Potency data, which are given here for 22 compounds.

SMILES strings stand for the structures. Records with an inconclusive call do not appear. Calls of active or inactive are those of the source. The call rests on the fitted dose curve; in most records, active means well fitted curve in the direction sought with a large enough effect; inconclusive means small, poorly fitted or top-dose-only effect, or another doubt; inactive means no such curve, though single readings can be large; an effect the other way counts as inactive or inconclusive.

Turning to `CCO[C@H]1O[C@@H]2OC3(C)CC[C@H]4[C@H](C)CC[C@@H]([C@H]1C)[C@@]24OO3`, the Potency result in assay [1], in assay [3], in assay [4] and in assay [5] was “inactive” each time. In addition, in assay [2], the Potency was 13.8 µM (active).

`COc1cc(CC(C)N)c(OC)cc1Br` (stereo not given): the Potency result in assay [1] and in assay [5] was “inactive” each time. For the same compound, the Potency in assay [3] is 17.9 µM (active).

Regarding `NC1(c2ccccc2)CCCCC1`, the Potency result in assay [1], in assay [3], in assay [4] and in assay [5] was “inactive” throughout.

On to `Clc1ccc(C(OCCN2CCCCC2)c2ccccc2)cc1` (stereo not given), for which the Potency result in assay [1], in assay [3], in assay [4] and in assay [5] was “inactive” each time. Besides, the Potency in assay [2] was 19.5 µM (active).

For `C=CCOC(Cn1ccnc1)c1ccc(Cl)cc1Cl` (stereo not given), the Potency entry in assay [1], in assay [3], in assay [4], in assay [5] and in assay [6] was “inactive” throughout.

For `COc1cc(C[C@@H](C)N)c(OC)cc1C`, the Potency entry in assay [1], in assay [7], in assay [3], in assay [4], in assay [5] and in assay [6] was “inactive” in each case.

Turning to `Oc1ccc([C@H]2CNCc3c2ccc(O)c3O)cc1O`, the Potency result in assay [8], in assay [2], in assay [7], in assay [4], in assay [5] and in assay [6] was “inactive” each time.

On to `CCC(=O)C(CCN(C)C)(c1ccccc1)c1ccccc1`, for which the Potency result in assay [3], in assay [4], in assay [5] and in assay [6] was “inactive” throughout.

Take `CN1C(=O)CN=C(c2ccccc2)c2cc(Cl)ccc21`: the Potency entry in assay [8], in assay [7], in assay [3], in assay [4], in assay [5] and in assay [6] was “inactive” each time.

In the case of `N#Cc1nn(-c2c(Cl)cc(C(F)(F)F)cc2Cl)c(N)c1S(=O)C(F)(F)F` (stereo not given), in assay [8], the Potency was 12.3 µM (active). For the same compound, the Potency result in assay [1], in assay [4] and in assay [5] was “inactive” in each case.

For the compound `Oc1ccc2[nH]cc(CCCCN3CC=C(c4ccccc4)CC3)c2c1`, in assay [8], the Potency is 15.5 µM (active). Further, the Potency entry in assay [3], in assay [4], in assay [5] and in assay [6] was “inactive” each time.

In the case of `CCc1cc(OC)c(C[C@H](C)N)cc1OC`, the Potency result in assay [1], in assay [3], in assay [4] and in assay [5] was “inactive” each time.

In the case of `C#C[C@]1(O)CC[C@H]2[C@@H]3CCC4=CC(=O)CCC4=C3C=C[C@@]21CC`, the Potency result in assay [3] and in assay [4] was “inactive” each time.

As for `OC(c1ccccc1)(c1ccccc1)C1CCNCC1`, the Potency result in assay [8], in assay [7], in assay [3], in assay [4], in assay [5] and in assay [6] was “inactive” throughout.

As for `CC1COC2(c3ccccc3Cl)c3cc(Cl)ccc3NC(=O)CN12` (stereo not given), the Potency entry in assay [1], in assay [7], in assay [3], in assay [4], in assay [5] and in assay [6] was “inactive” each time.

Regarding `CC(CC(C#N)(c1ccccc1)c1ccccc1)N(C)C` (stereo not given), the Potency entry in assay [1], in assay [4], in assay [5] and in assay [6] was “inactive” in each case. Also, the Potency is 28.2 µM (active) in assay [2] and 54.5 µM (active) in assay [7].

With `Clc1ccc(CO/N=C(\Cn2ccnc2)c2ccc(Cl)cc2Cl)c(Cl)c1`, the Potency result in assay [4] and in assay [5] was “inactive” each time.

For `O=C(NC(=O)c1c(F)cccc1F)Nc1cc(Cl)c(OC(F)(F)C(F)C(F)(F)F)cc1Cl` (stereo not given), the Potency result in assay [1], in assay [7], in assay [3], in assay [4], in assay [5] and in assay [6] was “inactive” in each case.

In the case of `Cc1nc2ccccc2c(=O)n1-c1ccccc1Cl`, the Potency entry in assay [8], in assay [1], in assay [4], in assay [5] and in assay [6] was “inactive” in each case.

On to `CC[C@H]1C[C@@H]2C[C@H]3c4[nH]c5ccc(OC)cc5c4CCN(C2)[C@@H]13`, for which the Potency entry in assay [1], in assay [4] and in assay [5] was “inactive” in each case. Moreover, the Potency in assay [6] is 30 µM (active).

Regarding `CC(=O)OC1(c2ccccc2)CCN(CCc2ccccc2)CC1`, the Potency in assay [2] is 32.4 µM (active); in assay [7] it was 62.3 µM (active); in assay [6] it was 49.5 µM (active). Moreover, the Potency result in assay [3] and in assay [4] was “inactive” in each case.

Regarding `O=C(CCCN1CCC(n2c(=O)[nH]c3ccccc32)CC1)c1ccc(F)cc1`, the Potency entry in assay [1], in assay [7], in assay [3], in assay [4], in assay [5] and in assay [6] was “inactive” in each case.
